This is a sample that favours compounds with a hit; in the whole collection about 11% have one here.
AMA1 RON2 block = qHTS for Inhibitors of AMA1-RON; Towards Development of Antimalarial Drug Lead: Primary Screen. AlphaScreen AMA1-biotinylated RON2 peptide binding. Potency, µM (highest dose often 58.2 µM), most hits filed as inhibitors. 360,000 tested, 0.2% active. AID 720542, 2013; further: nearly all actives have a fitted effect of over 45% in size
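AMA1 (3D7) with his tag at 25 nM final met compounds first, then biotinylated RON2 peptide at 25 nM; detection used donor plus acceptor beads, 10 µg/mL apiece, read by AlphaScreen after 30 min at room temperature.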
Pf growth 48h = Primary qHTS for delayed death inhibitors of the malarial parasite plastid, 48 hour incubation | P. falciparum luciferase growth in erythrocytes, 48 h | Potency, µM (doses to about 28.7 µM), actives largely listed as inhibitors | 310,000 tested, 5.9% active | AID 504832, 2011
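Luminescence readout; reporter = integrated firefly luciferase in P. falciparum. RBC culture at 2% hematocrit, 0.1% parasitemia final, 37 C/5% CO2; decreased signal taken as growth inhibition.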
Pf growth 96h = Primary qHTS for delayed death inhibitors of the malarial parasite plastid, 96 hour incubation | P. falciparum luciferase reporter growth, 96 h | Potency, µM (doses to about 28.7 µM), actives largely listed as inhibitors | 320,000 tested, 6.9% active | AID 504834, 2011
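Luminescence readout: decreased luciferase signal marks inhibited growth of reporter-expressing P. falciparum in infected red cells (2% hematocrit, 0.05% parasitemia final), exposed to compound two generations (96 h, 37 C, 5% CO2).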
HCV inhibitor = qHTS Assay for Inhibitors of Hepatitis C Virus (HCV); Potency, µM (highest dose often 41.8 µM), most hits filed as inhibitors; 340,000 tested, 3.4% active; Huh7.5.1 HCVcc-Cre infection, luciferase reporter, 44 h; AID 651820, 2012
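Infectious HCVcc-Cre (~0.5 moi) was added to cells just after compound, with cells seeded 4 h earlier at 1,000 per well. Luciferase activity after 44 h culture reported infection; substrate was incubated 15 min at room temperature before reading.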
A number is an active result; i = inactive; ? = inconclusive; nt = no result shown; [ ] = dose if it differs, or a comment. The call rests on the fitted dose curve; in most records, active means well fitted curve in the direction sought with a large enough effect; inconclusive means small, poorly fitted or top-dose-only effect, or another doubt; inactive means no such curve, though single readings can be large; an effect the other way counts as inactive or inconclusive.

SMILES	AMA1 RON2 block	Pf growth 48h	Pf growth 96h	HCV inhibitor
Cc1cc2oc(=O)cc(Cn3nnc(-c4ccc(Cl)cc4)n3)c2cc1C(C)C	nt	12µM	?	i
Cc1cc(Cl)c2oc(C(=O)N3CCN(c4cccc(C)n4)CC3)c(C)c2c1	?	i	3.7µM	i
C/C(=N\NC(=O)c1ccc(NS(=O)(=O)c2cccs2)cc1)c1ccncc1	i	i[5.75 µM]	i[5.75 µM]	i
O=C(C1=NOC2(C1)C(=O)Nc1ccccc12)N1CCCCC1 (stereo unspecified)	i	nt	nt	nt
CC1CC(C)CN(C(=O)c2ccc3c(c2)OCCO3)C1 (stereo unspecified)	i	2.94µM	4.65µM	i
COCCn1c(SCC(=O)Nc2cccnc2Cl)nc2cc(Cl)ccc2c1=O	i	?	?	?
CCOc1ccc(NS(=O)(=O)c2ccc(NC(=O)C3CC3)cc2)cc1	i	i	?	?
O=c1cc(Nc2ccc3c(c2)OCCO3)[nH]c(=O)n1C1CCCCC1	i	2.08µM	i	?
CCCNC(=O)c1ccc(N2CCC3(CC2)CC(c2ccccc2)=NO3)c(NC(=O)c2ccccc2)c1	i	?	5.9µM	i
O=c1[nH]c(NCc2ccccc2)nc2c1CCCC2	i	13µM	8.3µM	i
NC(=O)[C@H]1CC2(CC(c3cccc(NC(=O)CC(c4ccccc4)c4ccccc4)c3)=NO2)CN1C(=O)c1ccccc1C(=O)c1ccccc1 (stereo partly specified)	i	9.28µM	8.28µM	i[8.37 µM]
CN(c1ccccc1)S(=O)(=O)c1cccc(C(=O)NCCCN2CCCC2=O)c1	i	?	?	i
CCc1nc(CN2CCN(c3cc(C(F)(F)F)ccn3)CC2)c(C)[nH]1	i	i	i	?
O=C(O)c1cccc(S(=O)(=O)Nc2cccc(S(=O)(=O)Nc3ccc(Br)cc3)c2)c1	i	i	i	i
COc1ccc(-c2cc(OC(=O)c3ccc(F)cc3)c3c(C)oc(C)c3c(=O)c2)cc1	nt	?	10µM	nt
CCOC(=O)c1c(NC(=O)c2ccccc2Cl)sc2c1CCc1ccccc1-2	i	?	?	7.9µM
Cc1ccc(-n2nc3c(=O)n(C(C)C(=O)NCc4ccc(Cl)cc4)nc(C)c3c2C)cc1 (stereo unspecified)	i	?	1.7µM	22µM
CCc1nn(C(C)C(=O)NC(C)CCc2ccco2)c(=O)c2cc3occc3n12 (stereo unspecified)	i	i	i	10µM
Cc1nnc(SC(C)C(=O)NCC2CCCO2)n1-c1ccccc1 (stereo unspecified)	i	i	i	i
C=C1CCN(c2ccc(C(=O)NCc3ccc(C)cc3)cc2[N+](=O)[O-])CC1	i	?	i	i
CCN(C(=O)CSc1nnc(-c2ccc3c(c2)OCO3)o1)C1CCS(=O)(=O)C1 (stereo unspecified)	i[11.6 µM]	i	i	i
CC1CN(CCOc2ccc(F)cc2)CC(C)O1 (stereo unspecified)	20µM	i	i	i
CCN(CC)CCCNC(=S)N1CCN(c2nc(-c3ccccc3)cs2)CC1	i	?	i	7.9µM
O=C(c1ccco1)N1CCN(C(c2cccs2)c2nnnn2C2CCCC2)CC1 (stereo unspecified)	i	i	?	i
Cc1ccc(OCCC(=O)OCc2csc(CC(=O)Nc3ccccc3C)n2)cc1	i	i	i	i
SMILES	AMA1 RON2 block	Pf growth 48h	Pf growth 96h	HCV inhibitor
CCCC(=O)N1CCN(S(=O)(=O)c2cc(Cl)ccc2OC)CC1	i	i	i	i
Cc1ccc(Cn2nnc3c(=O)[nH]c(C4CCN(S(=O)(=O)c5cc(C)ccc5C)CC4)nc32)cc1	i	5.2µM	nt	?
COc1ccccc1-c1cnc2c(c1)C(=O)N([C@@H](C)CO)C[C@@H](C)[C@H](CN(C)C(=O)c1cccnc1)O2	i	nt	nt	nt
CCOCc1cnc(C)nc1NCC(=O)c1c(C)[nH]c2ccc(OC)cc12	i	nt	0.41µM	i
CCC(C)NC(=O)CSc1nc2ccccc2c(=O)n1Cc1ccc(OC)cc1 (stereo unspecified)	i	nt	1.7µM	i
COc1ccc(OC)c(NC(=O)CSc2ncnc3c2cnn3-c2ccccc2Cl)c1	i	10µM	i	0.89µM
O=C(NCC1CCCO1)c1ccc2c(c1)S(=O)(=O)c1ccccc1C2=O (stereo unspecified)	i	nt	nt	i
COc1ccc(-c2nc(C(=O)NCCCN3CCOCC3)cc3c2[nH]c2ccccc23)cc1OC	i	?	5.2µM	13µM
O=C(NNS(=O)(=O)c1ccccc1F)c1sccc1-n1cccc1	i	i	i	i
Cc1ccc(CNC(=O)CCCCCNC(=O)N2CCn3c2nc2ccccc23)cc1	i	i	i	i
CC(C1CCN(Cc2cn(C)nc2-c2cccc(Cl)c2)CC1)N1CCOCC1 (stereo unspecified)	i	?	i	i
CCN1CCN(c2ccc(S(=O)(=O)N3CCCCC3)cc2NC(=O)/C=C/c2ccc(OC(F)F)cc2)CC1	i	9.3µM	4.1µM	?
Cc1nnc(SCc2nc3ccccc3c(=O)n2-c2ccccc2Cl)n1N	i	i	i	i
COc1ccc(S(=O)(=O)N2CCN(C(=O)c3cc(C4CC4)nn3-c3ccccc3)CC2)cc1OC	i	nt	nt	?
Clc1ccc(C2[C@H]3CN(Cc4cccnc4)[C@H](c4ccccc4)C34CC2(c2cccnc2)C4)cn1 (stereo partly specified)	i	10.4µM	4.65µM	i
CN(C)C(CNC(=O)CSc1nc2ccccc2c(=O)n1Cc1ccco1)c1ccccc1 (stereo unspecified)	i	?	?	i
COc1ccc(C(=O)c2c(C(F)(F)F)oc3c2C(=O)c2ccccc2C3=O)cc1	?	0.104µM	nt	1.58µM
Cc1ccc(S(=O)(=O)N(C)c2ccccc2C(=O)Nc2c(F)cccc2F)cc1	i	i	?	i
Oc1ccccc1-c1cc(-c2cccc(F)c2)n[nH]1	i	i	?	?
O=C(Nc1ccccc1)Nc1nnc(Cc2ccc(F)cc2)s1	i	?	8.3µM	i
C=CCc1cc(/C=N\NC(=O)CSc2nnc(CCCc3ccc(OC)c(C)c3)o2)cc(OC)c1O	i	3.7µM	2.9µM	i
Cc1ccc(S(=O)(=O)C2(C(=O)N3CCCCCC3)CC2)cc1	i	i	4.15µM	i
CC1CCN(Cc2cc(=O)oc3ccc(C(C)C)cc23)CC1	i	3.3µM	1.9µM	?
CCOC(=O)CSc1nc2ccccc2c(=O)n1Cc1ccco1	i	i	i	13µM
NNC(=O)CS(=O)(=O)c1ccc(Cl)cc1	i	i	i	i
SMILES	AMA1 RON2 block	Pf growth 48h	Pf growth 96h	HCV inhibitor
CC(=O)Nc1c(C(=O)O)oc2ccc(Cl)cc12	i	i	2.62µM	i
CC1CCN(c2ccc(-c3cccs3)nn2)CC1	i	i	i	i
CC1=CC(=C(C#N)C#N)c2ccccc2N1C	i	11.7µM	i	i
CC(=O)c1cc2c(cc1NC(=O)Cn1nc(-c3ccc(C)cc3)ccc1=O)OCO2	i	?	i	11µM
COc1ccc(OCCCC(=O)Nc2nccs2)cc1	i	?	?	i
O=C(NCc1ccccc1)c1ccc(S(=O)(=O)N2CCCCCC2)cc1	i	nt	nt	nt
O=C(CCc1nnc(COc2ccccc2)o1)NCc1ccc(Cl)s1	i	i	15µM	i
Oc1ccc2[nH]cc(CCCCN3CC=C(c4ccccc4)CC3)c2c1	nt	4.3µM	4.3µM	nt
COCCNC(=O)c1ccccc1NC(=O)c1cccc([N+](=O)[O-])c1C	i	i	?	i
CSc1ccc(CN2CCC(CO)(Cc3ccc(Cl)cc3)CC2)cc1	i	i	?	?
COc1ccc(C(CNC(=O)c2oc3ccc(Br)cc3c2C)N2CCCCC2)cc1 (stereo unspecified)	i	?	i	13µM

Screening data: PubChem, National Center for Advancing Translational Sciences (NCATS)
